This experiment in a line: small-molecule microarray binders of probe aNog, primary screen, biochemical, biotinylated probe, 635/667 nm fluorescence (AID 1115).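 Also: probe is biotinylated aNog protein used at 0.15 µg/mL for 1 h at 4 C; z-score combines 667 nm fluorescence of each spot with its signal to noise.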 The note with it: higher = more signal.
The compound `Oc1ccc2cc[n+](Cc3cccc(OC(F)(F)F)c3)cc2c1` came in with a composite z-score of -0.85.

As to `CC1CC/C=C\[C@H]2OC34C=CCN(CCN5CCOCC5)C(=O)[C@H]3N(CCCCCO)C(=O)[C@@H]4C2C(=O)O1` (some centres not stated), the composite z-score was -0.321.

The compound `C=C(C(=O)CC[C@@H](OC(=O)c1cccnc1)c1ccc(CO)o1)C(C)C` showed a composite z-score of 0.337.

Compound `C=CCC(OC(C)=O)[C@@H]1[C@@H](N(Cc2cc3ccccc3o2)C(=O)c2cccc3ccccc23)c2cc(OCCCO)ccc2N1C(=O)Cc1ccc(OC)cc1` (some centres not stated) showed a composite z-score of 0.328.

`C=CCN1C(=O)[C@]2(COC(c3ccc(OCCCO)cc3)=N2)Cc2ccccc21` yielded a composite z-score of 0.795.

In turn, `O=C(NCc1ccccc1)[C@@H]1c2ccccc2C(=O)N(C2CCCCC2)[C@H]1c1ccc(CO)cc1` showed a composite z-score of -0.282.

Consider `[N-]=[N+]=NCc1ccccc1C[C@@]1(C(=O)NCc2ccccc2)N=C(c2ccc(OCCCO)cc2)O[C@@H]1c1ccccc1CN=[N+]=[N-]`, for which the composite z-score came out at 1.88.

For `CCOC(=O)C=Cc1cccc(OC)c1O`, the composite z-score is -0.344.

For `CN(C)CCCC[C@@H]1NC(=O)[C@H]2C[C@@H](C(=O)NCCCCCNC(=O)CS)[C@@H](c3ccc(O)cc3)N2C1=O`, the composite z-score is -0.0793.

The compound `COC(=O)[C@@]1(Cc2ccccc2)[C@H]2c3cc(C(=O)N(C)C)n(Cc4cc(F)c(F)c(F)c4)c3C[C@H]2CN1C(=O)c1ccccc1` came in with a composite z-score of 1.79.

As for `C=C(C)[C@@H]1CC=C(C(O)C2C=CC3C(=O)N(Cc4ccccc4)C(=O)C3N2n2cnnc2)CC1` (some centres not stated), the composite z-score was found to be 0.499.

Consider `O=C(NCCN1CCOCC1)[C@@H]1c2ccccc2C(=O)N(Cc2cc(F)cc(C(F)(F)F)c2)[C@H]1c1ccc(CO)cc1`, for which the composite z-score is -0.0949.

The record behind these values is PubChem BioAssay.
